# High-throughput results: PubChem BioAssay, several laboratories
# Mtb FBA inh: Mtb fructose-bisphosphate aldolase inhibition; P9WQA3; purified M. tuberculosis FBA, fluorescence read-out; inhibition, % at 1 µM; 2.3% of 360,000 active;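 further: 0% = vehicle and 100% = reference inhibitor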
# BioA inh: BioA (M. tuberculosis) enzyme inhibition | 0.096% of 360,000 active | inhibition, % at 9.99 µM | AID 602481 | purified M. tuberculosis BioA enzyme, plate reader; in the data active means inhibition above about 40%
# FadD28 FP inh: inhibitors of Mycobacterium tuberculosis FadD28 bisubstrate binding; FadD28 bisubstrate probe binding, fluorescence polarization; inhibition, % at 12.5 µM; 0.22% of 360,000 active; AID 588549; in the data active means inhibition above about 8.5%, passing the limit was not always enough
# GDH-TPI counter-1: counter-screen for M. tuberculosis FBA inhibitors: GDH-TPI coupled enzymes. GDH-TPI coupled enzyme counterscreen, NADH absorbance. inhibition, % at 4.8 µM. 1.2% of 360,000 active. AID 588335; in the data active means inhibition above about 30%;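 further: 0% = DMSO wells and 100% = wells lacking the enzyme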
# Rv3671c protease: inhibits the M. tuberculosis serine protease Rv3671c | P9WHR9 | inhibition, % at 5.96 µM | 0.048% of 320,000 active; in the data active means inhibition above about 38%;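 further: extracellular domain of Rv3671c used as enzyme; 0% = enzyme with DMSO and 100% = no enzyme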
# Target sequence (P9WHR9 whole entry, looked up, the tested form may be a part): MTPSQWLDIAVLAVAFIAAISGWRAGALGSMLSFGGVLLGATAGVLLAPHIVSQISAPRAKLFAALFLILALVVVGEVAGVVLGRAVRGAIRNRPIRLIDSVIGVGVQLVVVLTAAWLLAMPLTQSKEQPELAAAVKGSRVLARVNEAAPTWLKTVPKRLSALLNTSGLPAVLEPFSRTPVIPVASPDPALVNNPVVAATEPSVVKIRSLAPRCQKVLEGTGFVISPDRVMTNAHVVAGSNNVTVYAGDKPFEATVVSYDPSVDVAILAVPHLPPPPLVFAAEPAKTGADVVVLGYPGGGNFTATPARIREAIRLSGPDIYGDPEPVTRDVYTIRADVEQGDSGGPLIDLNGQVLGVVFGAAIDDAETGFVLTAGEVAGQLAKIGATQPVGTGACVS
# Mtb FBA confirm: Mtb FBA inhibition, confirmed | shares compounds with Mtb FBA inh | purified M. tuberculosis FBA, fluorescence read-out | inhibition, % at 1 µM | 78% of 5,600 active;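 further: 0% = vehicle wells and 100% = reference inhibitor wells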
# GDH-TPI counter-2: inhibits GDH-TPI coupling enzymes, flagging Mtb FBA hits; GDH-TPI coupled enzyme counterscreen, fluorescence; AID 652141; shares compounds with Mtb FBA inh; 81% of 5,600 active; inhibition, % at 1 µM; in the data active means inhibition above about 10%
# * marks the source's active call; other numbers are inactive results; x = not tested or not shown; + = active, no number. Shown are actives, neighbours in structure and some others; about 3% of the full set was active somewhere. Unless noted, no stated cut-off is given here; in the data, active means inhibition above about 27%; inactive means the rest.
SMILES,Mtb FBA inh,BioA inh,FadD28 FP inh,GDH-TPI counter-1,Rv3671c protease,Mtb FBA confirm,GDH-TPI counter-2
COc1cccc2[nH]c(C(=O)NCc3ccccc3)cc12,68*,1,-4,1,3,74*,73*
COc1cc2sc(-c3ccc(S(C)(=O)=O)cc3)c(C#CCO)c2cc1OC,54*,1,-2,27,-4,112*,87*
COc1cc(-c2nc3cccc(C)n3c2NCC2CCCO2)ccc1O (stereo unspecified),29*,x,-5,-10,4,+,+
C[C@H](O)C#Cc1ccc2c(c1)O[C@@H](CN(C)CC1CCOCC1)[C@H](C)CN([C@H](C)CO)S2(=O)=O,x,0,x,x,x,x,x
C[C@@H]1CN([C@@H](C)CO)C(=O)c2cc(NC(=O)CCCN(C)C)ccc2O[C@@H]1CN(C)S(=O)(=O)c1cccs1,x,0,x,x,x,x,x
O=c1oc2cc(Oc3ccc(C(F)(F)F)cc3[N+](=O)[O-])ccc2c2c1CCC2,11,0,-2,7,-6,x,x
Cc1ccc(-c2nnc3c(C(F)(F)F)nc4ccccc4n23)cc1,60*,x,-4,-1,-3,+,+
COc1cccc2c(=O)c3c(oc12)CCCC3,45*,12,-1,6,x,131*,94*
CCOc1ccc(-c2nc(C#N)c(N3CCN(CC)CC3)o2)cc1,59*,0,-5,28,0,44*,49*
c1ccc2c(c1)c1cccc3ccc4cccc2c4c31,55*,-2,-2,21,4,75*,64*
Cc1cccn2c(=O)c3cc(C(=O)NC4CCCC4)c(=N)n(Cc4ccc(F)cc4)c3nc12,60*,-1,0,0,0,6,1
Cc1ccc(NC(=O)CSC(C)C(=O)OCc2cc(=O)oc3cc(O)ccc23)cc1 (stereo unspecified),41*,0,-1,12,x,+,+
COCC(=O)N[C@@H]1C=C[C@@H](CC(=O)N2CCCCC2)O[C@H]1CO,x,1,x,x,x,x,x
CC(=O)N(C)C[C@H]1Oc2cc(C#Cc3cccc(F)c3)ccc2S(=O)(=O)N([C@@H](C)CO)C[C@H]1C,x,2,x,x,x,x,x
O=C(Cc1ccccn1)N[C@@H]1CC[C@H](CCNC(=O)c2cc(Cl)cc(Cl)c2)O[C@@H]1CO,x,4,x,x,x,x,x
CCC(=O)Nc1ccc2c(c1)nc1n2CCN(C2CCCCC2)C1,62*,x,-5,3,2,92*,91*
Cn1cc(-c2ccc(Cl)cc2)cc(C#N)c1=O,56*,x,-1,5,-3,23,17*
C[C@H](CO)N1C[C@H](C)[C@@H](CN(C)Cc2ccc(-c3ccccc3)cc2)Oc2c(NC(=O)NC3CCCCC3)cccc2C1=O,x,-1,x,x,x,x,x
COc1ccc(-c2cc(=O)n(-c3nc4ccccc4[nH]3)[nH]2)cc1,27,0,-1,-1,5,x,x
Cc1noc(C)c1NC(=O)Nc1ccc2c(c1)C(=O)N([C@H](C)CO)C[C@@H](C)[C@@H](CN(C)S(=O)(=O)c1cn(C)cn1)O2,x,-1,x,x,x,x,x
Cc1noc(C)c1NC(=O)N(C)C[C@@H]1Oc2ccc(NC(=O)NC(C)C)cc2CC(=O)N([C@H](C)CO)C[C@H]1C,x,-3,x,x,x,x,x
COc1cc(OC)cc(C(=O)N2CCN(c3ccc(N4CCOCC4)nn3)CC2)c1,28*,2,-1,12,3,-3,-8
CCn1c(=O)c2cc(C(=O)NCC(OC)OC)sc2c2ccccc21,61*,-1,-2,16,-6,+,179*
O=C(NCC[C@@H]1CC[C@@H](NC(=O)c2cccnc2)[C@H](CO)O1)Nc1ccc(C(F)(F)F)cc1,x,11,x,x,x,x,x
CCOC(=O)C1=C(COC(=O)C2CC(=O)N(c3ccc(C)cc3)C2)NC(=O)NC1C (stereo unspecified),65*,0,-2,4,-3,138*,89*
SMILES,Mtb FBA inh,BioA inh,FadD28 FP inh,GDH-TPI counter-1,Rv3671c protease,Mtb FBA confirm,GDH-TPI counter-2
CC(C)NC(=O)N(C)C[C@H]1Oc2ccc(NC(=O)CCCN(C)C)cc2C(=O)N([C@@H](C)CO)C[C@H]1C,x,10,x,x,x,x,x
O=C(NC1CCCC1)N1CCCCN2[C@H](CO)[C@H](c3ccc(-c4cncnc4)cc3)[C@H]2C1,x,2,x,x,x,x,x
CN(C)C1(CNCC(O)c2ccccc2)CCCCC1 (stereo unspecified),30*,1,x,10,9,121*,106*
CCOc1ccc(-c2nnc(-c3ccc(OC)cc3)o2)cc1,9,-1,-1,9,1,x,x
CC[C@H](C)Cc1cn([C@@H](CCCCNC(=O)OC(C)(C)C)C(=O)NCCCCCCCCCCC(=O)N2CCN(C(=O)OC(C)(C)C)CC2)nn1,106*,-1,0,10,-8,66*,48*
O=c1[nH]c2ccccc2cc1-c1noc(-c2cccnc2)n1,20,-1,-5,15,-7,x,x
Cc1ccc(S(=O)(=O)NCCc2cn3nc(C)c(C)nc3n2)cc1C,64*,-4,1,16,-11,159*,159*
N#Cc1c(-c2cccc(Cl)c2)[nH]c(=S)[nH]c1=O,1,x,-1,15,0,x,x
CCCc1nc2ccc(C)cn2c1Cc1ccccc1,7,-4,1,x,x,x,x
CN(C)C(=O)c1cccc(-c2ccc3c(c2)[C@@H]2[C@@H](CCN2C(=O)Cc2ccccn2)[C@H](CO)N3C)c1,x,-2,x,x,x,x,x
CCCCOc1ncnc2c1[nH]c1ccc(C)cc12,38*,-1,-3,-4,-6,-7,-4
COCc1cc(C)[nH]c(=O)c1C#N,66*,-1,0,18,6,53*,41*
CCOc1ccc(-n2cnc3scc(-c4ccc(OC)c(OC)c4)c3c2=O)cc1,28*,x,-1,-4,3,30*,21*
O=C(c1cc2ccccc2c(=O)o1)N1CCCCCC1,-1,x,-1,-3,11,x,x
CCN(CC)CCCN(Cc1cc2cc3c(cc2[nH]c1=O)OCO3)C(=S)NCCCOC,40*,0,-3,34*,-7,+,173*
Cc1nn(-c2cccc(Cl)c2)c2nc(-c3ccco3)cc(C(=O)O)c12,20,x,-14,16,-4,x,x
CC(=O)N1N=C(c2ccc3ccccc3c2)OC1(C)C,68*,-1,-2,6,2,+,+
C[C@@H]1CCCCO[C@@H](CN(C)C(=O)Cc2ccccc2)[C@@H](C)CN([C@@H](C)CO)C(=O)c2cc(N(C)C)ccc2O1,x,-3,x,x,x,x,x
COc1ccc2c(c1)c(=O)oc1c(C)c(OCc3cc(C(=O)O)oc3C)ccc12,43*,1,-10,3,-9,-4,-7
O=C(O)CC1S/C(=N/N=C/c2ccc([N+](=O)[O-])cc2)N(c2ccc(O)cc2)C1=O (stereo unspecified),-4,x,-2,19,1,x,x
C/C=C/c1cnc2c(c1)C(=O)N([C@@H](C)CO)C[C@@H](C)[C@H](CN(C)C(=O)C1CC1)O2,x,-1,x,x,x,x,x
O=c1[nH]c(N2CCOCC2)cc2ccccc12,45*,2,-3,0,-108,144*,100*
